Results as given in the supplement of paper PMC3334620.
The full ranking holds about 33,000 sequences; the median of “E-score (-0.5 to 0.5)” is about -0.0059, and the highest 2% start at about 0.26. Only a selection was taken, and the highest values are over-represented in it overall.

Molecular target: T1, Cin5 (UniProt P40917)
T1 sequence: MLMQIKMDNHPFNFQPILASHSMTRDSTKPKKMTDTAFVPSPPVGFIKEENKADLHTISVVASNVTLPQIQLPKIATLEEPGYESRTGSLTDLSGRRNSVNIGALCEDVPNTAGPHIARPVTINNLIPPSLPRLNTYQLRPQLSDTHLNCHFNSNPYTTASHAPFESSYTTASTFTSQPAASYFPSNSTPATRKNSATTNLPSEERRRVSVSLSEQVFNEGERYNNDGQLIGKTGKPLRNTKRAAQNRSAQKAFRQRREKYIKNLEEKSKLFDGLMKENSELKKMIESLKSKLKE
Experiment: PBM E-score (8-mer binding enrichment) (E-score (-0.5 to 0.5)); higher = stronger / more preferred TF binding
Conditions: protein concentration: 100 nM; construct: GST-full length
How it was run: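 Each ungapped eight-base word and its reverse complement, pooled, received an E-score from the Universal PBM Analysis Suite. Underlying scans, normalised with masliner, recorded fluorescent anti-GST bound to GST-tagged yeast transcription factors. These were applied at about 100-200 nM to universal all-10-mer Agilent arrays double-stranded by primer extension.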

Sequence	PBM E-score
ATTATGTG	0.345
ACTACGTG	-0.223
GGTAGCAC	-0.152
ATTAATTC	0.238
ATTACGTC	0.371
ACACCTCG	0.0498
ATCAATAG	0.0422
ATATCGCG	0.301
CTTATTCA	0.142
AGCTGTTC	-0.0725
ACCATTCA	0.0437
AATCATCC	0.227
ATTATATG	0.249
CTCACATA	0.164
AAGGGCGA	-0.241
AAGATATA	0.152
AACGTACT	0.105
AAGAACAA	0.197
CAATATGA	0.118
AACATAAC	0.223
AGGATCGC	-0.0224
GAGTGCTA	0.0563
AATATAAT	0.177
ACGATTAT	0.274
GCAACTCA	0.00079

Sequence	PBM E-score
TCATATAA	0.197
ATTTTACC	0.237
ATTAGTCG	0.193
CGGCTCGC	0.0606
CCTGCAGG	-0.134
GCATTCGC	-0.157
GTTGCTGA	0.12
ACATAAAA	0.22
ATGACTAA	0.235
CTATTATA	0.142
CCTCGGGA	-0.13
GGCTTACA	0.332
AATATCGA	0.326
GGTAATCA	0.289
ATTTTATG	0.208
ATATCATA	0.288
AGTTTTTG	0.107
TATATAGA	0.238
AAGGCTGG	-0.277
CCCACACG	0.0465
AAATTAGT	0.293
AGAGCGCA	-0.168
AGGGCACG	-0.206
CTTGAGCA	-0.216
ATAAATCA	0.185

Sequence	PBM E-score
AGGCTTAT	0.152
TAAGCTGA	0.267
AAATTCTC	-0.0624
AATTATAC	0.208
GCTCTTAC	0.021
GCCGTGAC	-0.0205
ATCATAAT	0.327
ACCACCCT	-0.163
CAATATTG	0.205
AGCTCATG	-0.0196
AGGGTCGA	-0.084
AATATTCG	0.19
AATGTAAA	0.19
ATAAAGTA	0.264
ATTTTGTA	0.286
CTTTGCGC	0.123
AGTCGGCA	-0.0519
GATTACGA	0.434
CGTGCCTA	-0.177
TAAGATTA	0.274
ATATCTCA	0.277
GTAAAGTA	0.305
GGGAATCA	-0.0779
CCTTCGTC	-0.106
CGATGACA	0.0915

Sequence	PBM E-score
CAAATATG	0.117
AGCTTCAG	-0.115
TATATGAA	0.129
AAAGCATC	0.134
AGTAGCCG	0.0345
TATAACAA	0.295
GTATTAAA	0.149
ATACAAAA	0.28
CTTACCTC	-0.0461
GTTATACA	0.181
ACCAGGGG	-0.265
CCGCACAG	-0.0131
ATGCGCAA	0.128
AACAGTCA	-0.041
CTAAATTC	0.0709
CAAGCAAG	-0.103
AATAGTAC	0.05
CTGACTAA	0.36
GTAAATTA	0.192
ATAAATAC	0.279
AAATGTAT	0.276
ATTAAATC	0.205
AAATAATG	0.21
GATATAAA	0.0539
CAGGCAAA	-0.00195

Sequence	PBM E-score
AAGCTTAC	0.282
ACAATCGT	-0.0859
ATCACGTC	0.186
GAAACGCC	0.114
ATTATTCG	0.288
ATGATATC	0.167
CTTTGTAA	0.115
CGACATAC	0.104
AAATGAAA	0.266
CTTGTTAC	-0.0236
ATCATATA	0.269
AGGTAATC	0.313
CGTATGAA	0.188
ACAATCCA	0.209
GAATCGCA	-0.0879
ACAACTTG	0.0528
ATACTAAC	0.166
CAGCTTAC	0.312
ATATACTC	0.209
GATCGTTA	0.0193
CCATAATC	0.245
GTTGTCTA	0.114
CCATTGAG	0.00119
ATAGTAAC	0.182
CCTAGGTA	-0.0942

Sequence	PBM E-score
AATTATCT	0.331
ATATAGTC	0.258
ATCATAAA	0.131
CTCCGCTA	-0.116
AATGGGGA	0.0144
AAACTAGA	-0.116
GTAAGTAA	0.24
GACTCGTA	-0.2
AATCGCTG	-0.0284
CCTACAGG	-0.33
ACCTAGAC	-0.126
TATCAACA	0.108
GCTCTACC	-0.288
TATGGTAA	0.288
ACTATAAA	0.146
GCTTACAC	0.391
ATCCGGAA	0.227
ATTCCACA	0.266
GACATAAC	0.276
CCGGTTTC	0.0044
ATACTTCG	0.129
AAAGATAG	-0.0374
AAATAATA	0.313
CCCGTTTA	0.069
AATGGCAC	0.00736

Sequence	PBM E-score
TCTTACCA	-0.0191
AATTAGAG	0.146
CAAATATA	0.166
CAAAGTCA	0.107
AATTTTTC	0.057
ATTGATTG	0.186
GATGTAAA	0.13
CATTATAA	0.0881
CACATACA	9e-05
GAGCGGGA	-0.0794
GGATTGAA	0.104
AACAATTG	0.0983
CAGTAATA	0.254
ATACGCAA	0.217
CATATATC	0.102
ATGTACAA	0.0216
ACAGCGAA	-0.00314
GCCCATCA	-0.115
CTAACCAA	0.0775
AGCCATCA	0.131
CTCCCCAA	-0.00166
CTAATTTA	0.158
